{"source": "paper PMC4336329", "about": "(PLoS ONE, 2015)", "note": "The whole screen tested about 310,000 compounds, of which about 14,000 (4.5%) showed an effect of 50% or more. The effect is printed as a negative number. Many of the other results were omitted from the sample, so strong results are more common in it than they were.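 Further: peak tail current of the secondary pulse compared with the same well before compound.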"}
{"target": "human ether-à-go-go-related gene (hERG) potassium channel (human, UniProt Q12809)", "sequence (Q12809 whole entry, looked up)": "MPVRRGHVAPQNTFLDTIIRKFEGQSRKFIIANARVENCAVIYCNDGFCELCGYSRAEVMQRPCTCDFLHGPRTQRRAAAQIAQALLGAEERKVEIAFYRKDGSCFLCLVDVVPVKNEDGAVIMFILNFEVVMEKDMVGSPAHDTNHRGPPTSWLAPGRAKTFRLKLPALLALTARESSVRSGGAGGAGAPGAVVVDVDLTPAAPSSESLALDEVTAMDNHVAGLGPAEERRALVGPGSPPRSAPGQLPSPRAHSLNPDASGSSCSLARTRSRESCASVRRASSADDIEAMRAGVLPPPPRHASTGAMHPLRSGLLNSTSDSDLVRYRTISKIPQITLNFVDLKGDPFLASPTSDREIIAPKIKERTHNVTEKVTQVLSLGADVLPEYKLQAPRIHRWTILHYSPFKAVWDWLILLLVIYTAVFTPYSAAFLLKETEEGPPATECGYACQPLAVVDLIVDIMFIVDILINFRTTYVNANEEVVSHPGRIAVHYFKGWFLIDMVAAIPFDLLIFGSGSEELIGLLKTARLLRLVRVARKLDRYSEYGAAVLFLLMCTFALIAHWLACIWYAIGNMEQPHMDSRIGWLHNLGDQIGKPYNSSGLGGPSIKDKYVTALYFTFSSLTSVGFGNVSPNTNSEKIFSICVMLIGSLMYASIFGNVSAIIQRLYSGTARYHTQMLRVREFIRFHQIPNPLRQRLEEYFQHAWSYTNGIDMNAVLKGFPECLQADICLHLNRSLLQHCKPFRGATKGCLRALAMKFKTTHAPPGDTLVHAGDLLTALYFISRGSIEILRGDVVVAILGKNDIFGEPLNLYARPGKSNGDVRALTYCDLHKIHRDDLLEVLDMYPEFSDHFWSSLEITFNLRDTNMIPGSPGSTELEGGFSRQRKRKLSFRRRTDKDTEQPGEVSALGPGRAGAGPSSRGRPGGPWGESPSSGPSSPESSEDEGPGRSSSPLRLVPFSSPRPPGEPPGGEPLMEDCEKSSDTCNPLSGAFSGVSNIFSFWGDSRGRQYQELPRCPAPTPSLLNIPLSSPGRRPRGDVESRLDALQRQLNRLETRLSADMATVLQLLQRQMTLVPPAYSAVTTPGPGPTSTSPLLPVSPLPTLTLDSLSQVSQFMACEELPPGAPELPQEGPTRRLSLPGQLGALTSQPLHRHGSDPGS", "assay": "primary screen, population patch clamp on CHO cells stably expressing hERG; higher = less effect of the substance", "units": {"hERG current change (%, negative = inhibition) at 10uM": "%"}}
{"smiles": "COC(=O)c1sccc1NC(=O)c1c(C)c(-c2cccc(Cl)c2)nc2ccccc12", "hERG current change (%, negative = inhibition) at 10uM": 16.7}
{"smiles": "CCOC(=O)C1CCN(C(=O)C2CCN(c3nn4c(=O)cc(C)nc4s3)CC2)CC1", "hERG current change (%, negative = inhibition) at 10uM": 3.2}
{"smiles": "CCOc1ccc(CCNc2ccc3nnc(-c4ccccc4)n3n2)cc1OCC", "hERG current change (%, negative = inhibition) at 10uM": 1.95}
{"smiles": "O=C(NC1CCCc2ccccc21)c1ccc([N+](=O)[O-])cc1", "note": "(stereo not shown)", "hERG current change (%, negative = inhibition) at 10uM": -53.4}
{"smiles": "COc1ccc(-c2cc(=O)oc3c(C)c(OC(C)C(=O)NCc4ccccn4)ccc23)cc1", "note": "(stereo not shown)", "hERG current change (%, negative = inhibition) at 10uM": -9.16}
{"smiles": "CCc1ccccc1N(C(=O)Cn1nnc2ccccc21)C(C(=O)NCCOC)c1ccco1", "note": "(stereo not shown)", "hERG current change (%, negative = inhibition) at 10uM": -7.99}
{"smiles": "C/C(=N\\NC(=O)C1CC1)c1ccc(N2CCOCC2)cc1", "hERG current change (%, negative = inhibition) at 10uM": -0.403}
{"smiles": "CCOc1ccccc1Nc1nnc(SCC(=O)Nc2cc(C)on2)s1", "hERG current change (%, negative = inhibition) at 10uM": 6.14}
{"smiles": "O=C(c1ccc2c(c1)OCO2)N1CCN(c2ccc(F)cc2)CC1", "hERG current change (%, negative = inhibition) at 10uM": -30.4}
{"smiles": "COc1ccc(-n2cnnc2SCC(=O)Nc2cccnc2Cl)cc1", "hERG current change (%, negative = inhibition) at 10uM": -18.7}
{"smiles": "Cc1cc(NS(=O)(=O)c2ccc(NC(=O)c3c(F)c(F)c(F)c(F)c3F)cc2)nc(C)n1", "hERG current change (%, negative = inhibition) at 10uM": 4.63}
{"smiles": "Cc1cc(C)cc(OCC(=O)O/N=C(\\N)Cc2ccc([N+](=O)[O-])cc2)c1", "hERG current change (%, negative = inhibition) at 10uM": -2.56}
{"smiles": "Cc1sc2nc(CSc3ccccc3)nc(N3CCN(C)CC3)c2c1C", "hERG current change (%, negative = inhibition) at 10uM": -58.5}
{"smiles": "COCCNc1c(-c2cc3ccc(C)c(C)c3[nH]c2=O)nc2ccccn12", "hERG current change (%, negative = inhibition) at 10uM": -74.9}
{"smiles": "COCCCNc1ccnc2c(Cl)cccc12", "hERG current change (%, negative = inhibition) at 10uM": -58.5}
{"smiles": "CCOC(=O)Cn1c2c(c(=N)c3c1CCC3)CCCC2.Cl", "hERG current change (%, negative = inhibition) at 10uM": 18.5}
{"smiles": "Cc1cccc(N2CCN(C(=O)CCn3c(=O)[nH]c4ccsc4c3=O)CC2C)c1", "note": "(stereo not shown)", "hERG current change (%, negative = inhibition) at 10uM": 21.5}
{"smiles": "CSc1ccc(NC(=O)NCCCN2CCC(Cc3ccccc3)CC2)cc1", "hERG current change (%, negative = inhibition) at 10uM": -75.9}
{"smiles": "Cc1ccc(S(=O)(=O)N2CCN(C(=O)CSc3ccccn3)CC2)c(C)c1", "hERG current change (%, negative = inhibition) at 10uM": -26.5}
{"smiles": "COCCN(CCOC)S(=O)(=O)c1ccc(OC)cc1", "hERG current change (%, negative = inhibition) at 10uM": 8.79}
{"smiles": "Cc1nc(N(C)Cc2ccccc2)c2c(C)c(C)sc2n1", "hERG current change (%, negative = inhibition) at 10uM": -14.8}
{"smiles": "CCOC(=O)C1(Cc2cccc(F)c2)CCN(Cc2ccc(COC)o2)CC1", "hERG current change (%, negative = inhibition) at 10uM": -23.5}
{"smiles": "CCOCC(=O)Nc1ccc2c(c1)OCCO2", "hERG current change (%, negative = inhibition) at 10uM": 19.6}
{"smiles": "CCOC(=O)C1(Cc2ccccc2)CCN(Cc2ccc3cc(NC(C)=O)ccc3n2)CC1", "hERG current change (%, negative = inhibition) at 10uM": -68.7}
{"smiles": "CCCOc1ccc(N2C(=O)CC(N3CCOCC3)C2=O)cc1", "note": "(stereo not shown)", "hERG current change (%, negative = inhibition) at 10uM": -3.38}
{"smiles": "N#C/C(=C\\c1cc2c(cc1Br)OCO2)c1ccc(C(=O)O)cc1", "hERG current change (%, negative = inhibition) at 10uM": 13.2}
{"smiles": "O=C(c1cc2ccccc2oc1=O)N(Cc1ccco1)Cc1cccs1", "hERG current change (%, negative = inhibition) at 10uM": -58.3}
{"smiles": "CC(=O)N1CCN(C23CC4CC(CC(C4)C2)C3)CC1", "hERG current change (%, negative = inhibition) at 10uM": 12.3}
{"smiles": "COc1ccc(C(CNC(=O)COc2ccc(F)cc2Cl)N2CCCCC2)cc1", "note": "(stereo not shown)", "hERG current change (%, negative = inhibition) at 10uM": -8.7}
{"smiles": "O=C(NCCCN1CCOCC1)c1onc(CSc2ccccc2)c1C(=O)NCCCN1CCOCC1", "hERG current change (%, negative = inhibition) at 10uM": 4.97}
{"smiles": "Cn1c(/C(C#N)=C/c2ccc(-c3ccc(S(N)(=O)=O)cc3)o2)nc2ccccc21", "hERG current change (%, negative = inhibition) at 10uM": -38.1}
{"smiles": "Cc1ccc(S(=O)(=O)/N=C2/C=C(C3C(=O)CC(C)(C)CC3=O)C(=O)c3ccccc32)cc1", "hERG current change (%, negative = inhibition) at 10uM": 0.322}
{"smiles": "COc1ccccc1Nc1nc(N)nc(CSCCO)n1", "hERG current change (%, negative = inhibition) at 10uM": 15}
{"smiles": "O=C(Nc1ccc(Cl)cc1)Nc1nc(-c2ccccc2)cs1", "hERG current change (%, negative = inhibition) at 10uM": 11.3}
{"smiles": "COc1ccc(/C=C(\\NC(=O)c2ccc(C)cc2)C(=O)NCCN2CCOCC2)cc1", "hERG current change (%, negative = inhibition) at 10uM": -64.6}
{"smiles": "CC(C)COc1ccc(CNC(=S)Nc2ccccc2)cc1Cl", "hERG current change (%, negative = inhibition) at 10uM": 8.6}
{"smiles": "Cc1ccccc1NC(=O)C1CCCN(C(=O)NCc2ccccc2)C1", "note": "(stereo not shown)", "hERG current change (%, negative = inhibition) at 10uM": 1.82}
{"smiles": "CCOC(=O)N1CCN(C(=O)CSc2nnc(CNC(=O)c3ccccc3F)o2)CC1", "hERG current change (%, negative = inhibition) at 10uM": 6.37}
{"smiles": "COCCNC(=O)CCc1c(C)nc2c(c(C)nn2-c2ccc(C)cc2)c1C", "hERG current change (%, negative = inhibition) at 10uM": -17.6}
{"smiles": "Cc1ccccc1NC(=O)CSc1nnc(-c2ccoc2C)n1CCc1ccccc1", "hERG current change (%, negative = inhibition) at 10uM": -59.6}
{"smiles": "Nc1c(-c2ccccc2)c(CSc2nc3ccccc3[nH]2)nn1-c1cccc(Cl)c1", "hERG current change (%, negative = inhibition) at 10uM": -3.15}
{"smiles": "O=C(Nc1ccc(N2CCOCC2)c(Cl)c1)c1cc(F)c(F)cc1Cl", "hERG current change (%, negative = inhibition) at 10uM": -20.9}
{"smiles": "O=C(Nc1ccc(F)cc1F)N1CCCN(CCOc2ccccc2)CC1", "hERG current change (%, negative = inhibition) at 10uM": -45.2}
{"smiles": "O=[N+]([O-])c1ccc(Oc2cnc3ccccc3n2)cc1", "hERG current change (%, negative = inhibition) at 10uM": 7.44}
{"smiles": "Cn1c(=O)n(C)c2cc(N3CCOCC3)c(NC(=O)c3ccc(F)cc3)cc21", "hERG current change (%, negative = inhibition) at 10uM": -8.15}
{"smiles": "Cc1cc(Cl)ccc1OCCCC(=O)N/N=C/c1cccc([N+](=O)[O-])c1", "hERG current change (%, negative = inhibition) at 10uM": 22.2}
{"smiles": "CC(=O)N1CCC(C(=O)c2ccc(Cl)cc2)CC1", "hERG current change (%, negative = inhibition) at 10uM": -0.317}
{"smiles": "COc1ccccc1NC(=O)COC(=O)c1cc([N+](=O)[O-])ccc1N1CCCC1", "hERG current change (%, negative = inhibition) at 10uM": -0.76}
{"smiles": "COC(=O)CC1C(=O)NCCN1C(=O)CSc1nc2cc(Cl)ccc2o1", "note": "(stereo not shown)", "hERG current change (%, negative = inhibition) at 10uM": 13.5}
{"smiles": "COc1ccc(N2CCN(C(=O)C3CCCN(S(=O)(=O)c4c(C)noc4C)C3)CC2)cc1", "note": "(stereo not shown)", "hERG current change (%, negative = inhibition) at 10uM": -59.9}
{"smiles": "CCC(Cc1ccccc1)NC(=O)CCc1ccccc1", "note": "(stereo not shown)", "hERG current change (%, negative = inhibition) at 10uM": 13.5}
{"smiles": "CC(=O)CCc1ccc(OCCCCN2CCC(Cc3ccccc3)CC2)cc1.O=C(O)C(=O)O", "hERG current change (%, negative = inhibition) at 10uM": -79.5}
{"smiles": "CN(C)CCOCCOc1ccc(Cl)cc1C(C)(C)C.O=C(O)C(=O)O", "hERG current change (%, negative = inhibition) at 10uM": -37.3}
{"smiles": "CCOc1[nH]n(-c2ccccc2)c(=O)c1C=NCc1ccncc1", "hERG current change (%, negative = inhibition) at 10uM": -50}
{"smiles": "COc1cccc(-c2cccc(NC(=O)C3CCN(C4CCOCC4)CC3)c2)c1", "hERG current change (%, negative = inhibition) at 10uM": -42}
{"smiles": "O=C(Cc1ccc(S(=O)(=O)N2CCCC2)s1)N1CCN(c2ccccc2)CC1", "hERG current change (%, negative = inhibition) at 10uM": -28.4}
{"smiles": "C=CC(=O)N1c2ccccc2Sc2ccc(NC(=O)OCC)cc21", "hERG current change (%, negative = inhibition) at 10uM": 0.408}
{"smiles": "Cc1nc2ccccc2cc1C(=O)N/N=C/c1cccs1", "hERG current change (%, negative = inhibition) at 10uM": -6.93}
